The values that follow come from PubChem BioAssay (EPA / NIEHS).

“And” between values parts separate entries of the source, which are not always exact repeats. Equal entries are not always repeated. Some structures have more than one record in an assay (separate samples or runs), and their calls can disagree. The source made the active and inactive calls. Rule for the calls: active = hit-call score of the fitted dose curve at least 0.9, where 1 is the maximum; inactive = score below 0.9.

The AC50 is the concentration giving half of the maximal activity seen.

Transcription factor Sp1 (Homo sapiens), sequence (P08047 whole entry, looked up): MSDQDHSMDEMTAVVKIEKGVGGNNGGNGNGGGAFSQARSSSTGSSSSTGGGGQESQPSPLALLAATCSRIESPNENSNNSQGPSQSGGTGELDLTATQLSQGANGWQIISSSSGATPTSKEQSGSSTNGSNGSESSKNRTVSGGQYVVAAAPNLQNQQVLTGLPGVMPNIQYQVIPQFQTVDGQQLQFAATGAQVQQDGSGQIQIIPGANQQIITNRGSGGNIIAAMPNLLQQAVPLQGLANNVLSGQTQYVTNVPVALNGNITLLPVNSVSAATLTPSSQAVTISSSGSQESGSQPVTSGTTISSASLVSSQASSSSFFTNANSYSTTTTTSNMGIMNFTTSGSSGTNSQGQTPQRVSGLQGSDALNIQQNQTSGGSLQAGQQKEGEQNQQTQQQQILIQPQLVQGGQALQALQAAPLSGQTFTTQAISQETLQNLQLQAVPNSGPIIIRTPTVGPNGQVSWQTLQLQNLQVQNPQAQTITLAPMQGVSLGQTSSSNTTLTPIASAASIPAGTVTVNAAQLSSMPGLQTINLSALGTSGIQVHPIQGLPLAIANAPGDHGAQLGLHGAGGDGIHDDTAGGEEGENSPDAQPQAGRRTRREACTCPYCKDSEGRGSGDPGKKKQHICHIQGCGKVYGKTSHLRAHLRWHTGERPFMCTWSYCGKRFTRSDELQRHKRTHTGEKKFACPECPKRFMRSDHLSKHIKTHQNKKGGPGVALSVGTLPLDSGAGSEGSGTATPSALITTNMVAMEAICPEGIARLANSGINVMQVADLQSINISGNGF

The target of the experiment is Transcription factor Sp1 (Homo sapiens) (UniProt P08047). The experiment is described as follows: ATG_Sp1_CIS: Attagene CIS-FACTORIAL HepG2 Assay for human Specificity Protein 1 (Sp1) (AID 2282961). To be noted: HepG2 Sp1 cis-reporter transcription, actives raise or lower the signal. The method, then:
ATG_CIS is a cell-based, multiplexed-readout assay that uses HepG2, a human liver cell line, with measurements taken at 24 hours after chemical dosing in a 24-well plate.ATG_Sp1_CIS is one of 52 assay component(s) measured or calculated from the ATG_CIS assay. It is designed to make measurements of mRNA induction, a form of inducible reporter, as detected with fluorescence intensity signals by Reverse transcription polymerase chain reaction (RT-PCR) and Capillary electrophoresis technology.Data from the assay component ATG_Sp1_CIS was analyzed into 1 assay endpoint. This assay endpoint, ATG_Sp1_CIS, was analyzed with bidirectional fitting relative to DMSO as the negative control and baseline of activity. Using a type of inducible reporter, measures of mRNA for gain or loss-of-signal activity can be used to understand the reporter gene at the transcription factor-level as they relate to the gene SP1. Furthermore, this assay endpoint can be referred to as a primary readout, because this assay has produced multiple assay endpoints where this one serves a reporter gene function. To generalize the intended target to other relatable targets, this assay endpoint is annotated to the dna binding intended target family, where the subfamily is zinc finger.
Human liver HepG2 cells are transiently transfected with multiple reporter transcription units (MRTUs) in 6-well plates using FuGene 6 reagent (Roche; 3 ml FuGene/1 mg DNA). The MRTU constructs are regulated by a cis-regulating element (promoter). […] A major difference between the CIS and TRANS system is that in CIS activities of endogenous TFs are measured, whereas the TRANS assay evaluates changes in activities of exogenous, chimeric NR-Gal4 proteins. […] At the end of 24 hour incubation, total RNA was isolated using TriZol reagent (Invitrogen). The isolated RNA is then reverse-transcribed using oligo(dT) primer and Mo-MLV reverse transcriptase (Invitrogen) with DNAse I (Ambion) treatment for 30 min. The one-tenth of the produced cDNA was amplified by PCR using Taq DNA polymerase (Invitrogen) and two reporter sequence-specific primers. The PCR products were fluorescently labeled by primer extension with 6-arboxyfluorescein (6-FAM) 5'-labeled reporter sequence-specific primer (2 min at 95 C, 20 s at 68 C and 10 min at 72 C) and these products were digested with 5U of HpaI (New England Biolabs) for 2h at 37 C. The fragments were purified using Qiaquick PCR columns (Qiagen), analyzed on an ABI 3130xL genetic analyzer (Applied Biosystems) with peak positions identified by using a set of X-rhodamine (ROX)-labeled MapMarker1000 molecular weight standards (BioVentures). The raw capillary electrophoresis data was processed using Attagraph software (Attagene).
Consider `FC(F)(F)C(F)(F)C(F)(F)C(F)(F)I`, for which the compound was classed as inactive.
Still for that read-out and setting: to `O=C(OC(=O)C(F)(F)C(F)(F)F)C(F)(F)C(F)(F)F` belongs “inactive”; to `Cc1ccc(C)c(S(=O)(=O)O)c1`, “inactive”.
On the same count and under the same terms, the value for `O=C(Nc1ccc(Cl)c(Cl)c1)c1cc(Cl)cc(Cl)c1O` was “inactive”; that for `CCCCc1ccc2ccccc2c1S(=O)(=O)O` was “inactive”.
Consider `Cc1cc(C(C)(C)C)c(O)c(C(C)(C)C)c1`, for which the half-maximal activity concentration (AC50) was 52.3 µM (active) and 97 µM (active).
In the case of `CCCCCCCCCCCC(=O)O`, the compound was classed as inactive and the half-maximal activity concentration (AC50) is 36.7 µM (active).
For `O=C(c1ccccc1)c1ccccc1`, the compound was classed as inactive.
Still for that read-out and setting: the value for `Cc1cccc2c1ccc1ccccc12` was “inactive”.
On the same count and under the same terms, the value for `CC(C)CCOCCC(C)C` was “inactive”.
On to `CCCCCCCCCCCCOC(=O)c1cc(O)c(O)c(O)c1`, for which the compound was called inactive.
As to `OCC(CO)(CBr)CBr`, the compound was called inactive.
`CC(=O)Nc1ccc(O)cc1`: the outcome was inactive.
Turning to `CCc1ccccc1O`, the outcome was inactive.
The same measure, in the same setting: to `CCCCCCCCCCCCCCCCCC[N+](C)(C)Cc1ccccc1` belongs “inactive”.
Still for that read-out and setting: to `Oc1ccc(Cc2ccccc2O)cc1` belongs “inactive”; to `CCCCCCCC(OC)OC`, “inactive”.
For `COC(O)c1ccccc1` (stereo unspecified), the compound was classed as inactive.
The same measure, in the same setting: to `CCCCCCc1ccc(N)cc1` belongs “inactive”; to `O=c1cc(-c2ccccc2)oc2ccc3ccccc3c12`, “inactive”; to `CCOC(OCC)C(=O)c1ccccc1`, “inactive”.
Still for that read-out and setting: to `CCC1CO1` (stereo unspecified) belongs “inactive”.
Still for that read-out and setting: the value for `FCOC(C(F)(F)F)C(F)(F)F` was “inactive”.
As for `O=C1OC(=O)C(F)(F)C1(F)F`, the outcome was inactive.
For the compound `CN(C)c1ccc(C(=C2C=CC(=[N+](C)C)C=C2)c2ccccc2)cc1`, the call was inactive and the concentration at half-maximal activity (AC50) is 1.43 µM (active).
`CCCCC(CC)C(=O)OCCOCCOCCOCCOC(=O)C(CC)CCCC` (stereo unspecified): the call was inactive.
On the same count and under the same terms, to `COc1cccc(O)c1` belongs “inactive”.
`O=C(CC(=O)C(F)(F)C(F)(F)C(F)(F)F)c1cccs1`: the compound was classed as inactive and the AC50 was 39.6 µM (active).
Consider `C=CC(C)(CCC=C(C)C)OC(C)=O` (stereo unspecified), for which the compound was called inactive.
Turning to `Nc1cc(Cl)c(-c2cc(Cl)c(N)cc2Cl)cc1Cl`, the AC50 was 15.9 µM (active).
Turning to `CC(=O)CC(C)C`, the call was inactive.
Turning to `O=C(O)CCC(F)(F)C(F)(F)C(F)(F)C(F)(F)C(F)(F)C(F)(F)F`, the call was inactive.
As to `Oc1c(Cl)cc(Cl)cc1Sc1cc(Cl)cc(Cl)c1O`, the outcome was inactive.
With `O=C(O)C(=O)O`, the result was inactive.
`COc1cc([N+](=O)[O-])ccc1N`: the call was inactive.
The same measure, in the same setting: to `Cc1ccc(C(=O)c2ccccc2)cc1` belongs “inactive”.
As for `CCCCCCCCCCCC[N+](C)(C)Cc1ccccc1`, the result was inactive and the AC50 is 6.43 µM (active).
